# Measured values reported in PubChem BioAssay.
# Activity calls are given as the source filed them.
# How the values were obtained:
# [1] = test system: PRMT1 (protein arginine N-methyltransferase 1); assay: PRMT1 binders on small-molecule microarrays, primary screen, biochemical, small-molecule microarray, 635 nm fluorescence (AID 1088); details: small-molecule microarray binding, higher = more signal;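 also: binding of Prmt1 protein to compounds spotted on small-molecule microarray slides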
# [2] = yeast growth modulation, basal conditions, primary screen, YJM789 clinical isolate, OD600, 24 h (AID 1089);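 also: growth of clinical yeast isolate S. cerevisiae YJM 789 seeded 1000 cells per well; test concentration not given here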; details: S. cerevisiae YJM789 growth, higher = more signal, called active from +8 up or from −8 down
# [3] = fission yeast growth modulation, primary screen, strain 972, OD600, 24 h, no modulator (AID 1090);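 also: basal condition with compound alone and no growth modifier present; test concentration not given here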; details: S. pombe 972 growth, higher = more signal, called active from +8 up or from −8 down
# [4] = S. cerevisiae growth modulation with rapamycin, primary screen, strain BY4716, OD600, 96 h (AID 1091); details: higher = more signal, called active from +8 up or from −8 down; also: test concentration not given here
# [5] = target: Torsin-1A-interacting protein 2 (Homo sapiens) (UniProt Q8NFQ8); assay: LULL1 binders on small-molecule microarray, primary screen, cell lysate, human LULL1 lysate, 635/667 nm fluorescence (AID 1092); details: hLULL1 lysate binding, 635 nm fluorescence, higher = more signal;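 also: probe is lysate of COS7 cells overexpressing human LULL1; score merges per-feature 667 nm fluorescence with signal-to-noise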
# Torsin-1A-interacting protein 2 (Homo sapiens), sequence (Q8NFQ8 whole entry, looked up): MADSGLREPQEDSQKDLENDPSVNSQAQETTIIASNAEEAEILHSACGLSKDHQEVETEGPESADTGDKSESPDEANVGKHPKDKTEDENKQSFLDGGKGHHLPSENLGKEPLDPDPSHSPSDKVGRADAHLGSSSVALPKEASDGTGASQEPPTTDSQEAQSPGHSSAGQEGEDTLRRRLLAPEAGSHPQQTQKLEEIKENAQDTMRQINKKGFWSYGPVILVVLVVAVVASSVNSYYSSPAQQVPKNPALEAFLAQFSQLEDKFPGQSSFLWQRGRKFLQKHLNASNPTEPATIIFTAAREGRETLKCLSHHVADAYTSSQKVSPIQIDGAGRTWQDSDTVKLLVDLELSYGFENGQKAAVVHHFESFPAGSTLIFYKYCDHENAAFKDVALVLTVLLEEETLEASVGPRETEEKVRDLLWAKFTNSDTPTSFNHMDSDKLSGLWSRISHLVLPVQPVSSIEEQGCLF
# [6] = E. coli growth modulation, two-sided OD650, primary screen, E. coli filamentation project, strain DRC41, 24 h (AID 1093); details: OD650, 24 h, higher = more signal, called active from +8 up or from −8 down;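 also: MC1000 strain lacking acrAB efflux and sulA so SOS filamentation is blocked; test concentration not given here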
# [7] = small-molecule microarray binders of probe aLefty2, primary screen, biochemical, biotinylated probe, 635/667 nm fluorescence (AID 1094); details: higher = more signal;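 also: score merges spot fluorescence near 667 nm with spot signal-to-noise ratio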
# [8] = test system: Noggin (protein binding on small-molecule microarray); assay: Noggin binders on small-molecule microarray, primary screen, biochemical, 635/667 nm fluorescence (AID 1095); details: 635 nm fluorescence, higher = more signal;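 also: score merges 667 nm feature fluorescence with signal to noise over triplicate slides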
# [9] = target: Neurogenic locus notch homolog protein 3 (Homo sapiens) (UniProt Q9UM47); assay: NOTCH3 binders on small-molecule microarray, primary screen, biochemical, 635/667 nm fluorescence (AID 1096); details: NOTCH3 binding, 635 nm fluorescence, higher = more signal
# Neurogenic locus notch homolog protein 3 (Homo sapiens), sequence (Q9UM47 whole entry, looked up): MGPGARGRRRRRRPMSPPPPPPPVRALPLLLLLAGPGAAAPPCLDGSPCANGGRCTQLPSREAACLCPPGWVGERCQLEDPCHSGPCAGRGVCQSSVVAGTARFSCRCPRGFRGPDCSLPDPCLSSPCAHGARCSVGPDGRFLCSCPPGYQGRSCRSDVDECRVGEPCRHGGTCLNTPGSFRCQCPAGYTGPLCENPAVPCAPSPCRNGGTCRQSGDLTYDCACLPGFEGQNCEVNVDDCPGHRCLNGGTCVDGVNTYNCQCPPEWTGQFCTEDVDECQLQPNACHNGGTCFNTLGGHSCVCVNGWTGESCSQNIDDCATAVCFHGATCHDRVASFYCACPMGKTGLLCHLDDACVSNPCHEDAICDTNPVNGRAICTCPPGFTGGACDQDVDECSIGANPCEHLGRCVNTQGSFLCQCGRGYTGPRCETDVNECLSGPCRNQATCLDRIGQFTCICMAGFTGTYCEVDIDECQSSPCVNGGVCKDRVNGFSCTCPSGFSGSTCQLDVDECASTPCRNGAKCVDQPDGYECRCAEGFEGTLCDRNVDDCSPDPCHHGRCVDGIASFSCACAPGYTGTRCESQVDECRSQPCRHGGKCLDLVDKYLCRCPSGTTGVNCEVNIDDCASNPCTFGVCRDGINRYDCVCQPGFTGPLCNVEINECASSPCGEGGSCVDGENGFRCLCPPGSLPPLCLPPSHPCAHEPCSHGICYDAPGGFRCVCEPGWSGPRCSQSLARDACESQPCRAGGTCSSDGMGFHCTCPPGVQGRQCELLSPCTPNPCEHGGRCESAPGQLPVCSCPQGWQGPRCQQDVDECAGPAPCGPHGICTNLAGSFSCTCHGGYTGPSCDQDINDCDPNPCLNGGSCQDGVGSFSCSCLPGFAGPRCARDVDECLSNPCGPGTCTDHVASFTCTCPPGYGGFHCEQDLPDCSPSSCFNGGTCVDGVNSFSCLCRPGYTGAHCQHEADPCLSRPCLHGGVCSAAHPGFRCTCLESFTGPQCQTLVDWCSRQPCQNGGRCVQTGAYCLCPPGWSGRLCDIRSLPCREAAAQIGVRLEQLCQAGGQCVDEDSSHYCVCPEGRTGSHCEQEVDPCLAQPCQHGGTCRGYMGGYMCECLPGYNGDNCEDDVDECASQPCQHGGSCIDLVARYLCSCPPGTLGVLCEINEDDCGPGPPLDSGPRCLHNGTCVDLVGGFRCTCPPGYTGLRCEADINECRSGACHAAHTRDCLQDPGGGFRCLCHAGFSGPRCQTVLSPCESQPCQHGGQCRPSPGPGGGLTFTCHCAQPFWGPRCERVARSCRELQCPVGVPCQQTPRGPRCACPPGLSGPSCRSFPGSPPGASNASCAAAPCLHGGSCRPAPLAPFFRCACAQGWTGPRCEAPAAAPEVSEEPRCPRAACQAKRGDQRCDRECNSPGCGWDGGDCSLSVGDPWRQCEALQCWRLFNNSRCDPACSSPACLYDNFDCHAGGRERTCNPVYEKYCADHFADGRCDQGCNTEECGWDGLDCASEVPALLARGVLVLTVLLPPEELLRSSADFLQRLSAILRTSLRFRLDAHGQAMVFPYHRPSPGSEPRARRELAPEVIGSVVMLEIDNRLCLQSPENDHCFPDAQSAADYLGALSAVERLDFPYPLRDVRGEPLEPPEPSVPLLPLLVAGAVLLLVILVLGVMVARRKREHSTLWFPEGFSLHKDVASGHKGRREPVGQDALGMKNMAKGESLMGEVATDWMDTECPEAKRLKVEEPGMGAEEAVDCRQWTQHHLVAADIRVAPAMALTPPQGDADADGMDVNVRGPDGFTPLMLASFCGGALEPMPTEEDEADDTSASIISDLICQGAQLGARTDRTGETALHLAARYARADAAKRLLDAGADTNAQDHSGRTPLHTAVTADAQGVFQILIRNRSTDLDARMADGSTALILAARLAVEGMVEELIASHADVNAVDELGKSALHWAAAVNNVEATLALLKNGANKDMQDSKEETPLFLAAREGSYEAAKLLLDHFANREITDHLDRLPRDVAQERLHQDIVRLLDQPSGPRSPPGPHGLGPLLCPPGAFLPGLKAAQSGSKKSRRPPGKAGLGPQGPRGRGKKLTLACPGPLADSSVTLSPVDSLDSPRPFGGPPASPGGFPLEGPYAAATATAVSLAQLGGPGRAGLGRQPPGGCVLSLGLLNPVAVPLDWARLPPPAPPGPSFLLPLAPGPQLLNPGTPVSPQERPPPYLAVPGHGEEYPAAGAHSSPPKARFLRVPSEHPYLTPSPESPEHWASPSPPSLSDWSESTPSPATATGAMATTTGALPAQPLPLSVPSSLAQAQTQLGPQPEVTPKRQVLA
# [10] = small-molecule microarray binders of probe aEGFR, primary screen, biochemical, biotinylated probe, 635/667 nm fluorescence (AID 1097); details: higher = more signal;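 also: probe is a biotinylated anti-EGFR antibody binding compounds printed on slides; score combines fluorescence near 667 nm and signal to noise of each spot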
# [11] = test system: Plasmodium falciparum Sir2 (PF13_0152, Sir2A); assay: pfSir2 binders on small-molecule microarrays, primary screen, biochemical, small-molecule microarray, 635 nm fluorescence (AID 1098); details: small-molecule microarray binding, fluorescence 635 nm; higher = more signal;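 also: score merges spot fluorescence intensity with its signal-to-noise ratio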
# [12] = small-molecule microarray binders of probe aDKK1, primary screen, biochemical, biotinylated probe, 635/667 nm fluorescence (AID 1099); details: higher = more signal;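 also: score merges 667nm spot fluorescence with signal to noise across triplicate slides; reference of the scale not given here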
# [13] = small-molecule microarray binders of probe aCHRDL2, primary screen, biochemical, biotinylated probe, 635/667 nm fluorescence (AID 1100); details: higher = more signal
# [14] = splicing luciferase reporter signal modulators, primary screen, spliceosome inhibition project, cell-based, HEK293, splice +/- reporter (AID 1101); details: luminescence, 24 h, higher = more signal, called active from +8 up or from −8 down;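 also: HEK293 cells carrying a splicing-competent luciferase reporter gene; test concentration not given here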
# [15] = target: Fibroblast growth factor 10 (Homo sapiens) (UniProt O15520); assay: FGF10 binders on small-molecule microarrays, primary screen, biochemical, small-molecule microarray, 635 nm fluorescence (AID 1102); details: FGF10 binding, fluorescence 635 nm, higher = more signal
# Fibroblast growth factor 10 (Homo sapiens), sequence (O15520 whole entry, looked up): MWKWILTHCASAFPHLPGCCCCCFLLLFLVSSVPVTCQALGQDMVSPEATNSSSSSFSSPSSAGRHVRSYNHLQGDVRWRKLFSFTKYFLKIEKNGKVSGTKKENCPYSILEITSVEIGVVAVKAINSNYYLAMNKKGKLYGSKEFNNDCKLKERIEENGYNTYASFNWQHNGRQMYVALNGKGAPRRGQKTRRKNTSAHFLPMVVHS
# [16] = test system: glycogen synthase kinase-3 (GSK3A per assay name; protocol says GSK3B); assay: GSK3 binders on small-molecule microarrays, primary screen, biochemical, small-molecule microarray, 635 nm fluorescence, GSK3A (AID 1103); details: small-molecule microarray binding, fluorescence 635 nm; higher = more signal; also: the record names both GSK3A and GSK3B
# [17] = target: Epidermal growth factor receptor (Homo sapiens) (UniProt P00533); assay: EGFR binders on small-molecule microarrays, primary screen, biochemical, small-molecule microarray, 635 nm fluorescence (AID 1104); details: EGFR binding, higher = more signal;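 also: score merges 667 nm emission intensity with spot signal to noise over triplicate slides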
# Epidermal growth factor receptor (Homo sapiens), sequence (P00533 whole entry, looked up): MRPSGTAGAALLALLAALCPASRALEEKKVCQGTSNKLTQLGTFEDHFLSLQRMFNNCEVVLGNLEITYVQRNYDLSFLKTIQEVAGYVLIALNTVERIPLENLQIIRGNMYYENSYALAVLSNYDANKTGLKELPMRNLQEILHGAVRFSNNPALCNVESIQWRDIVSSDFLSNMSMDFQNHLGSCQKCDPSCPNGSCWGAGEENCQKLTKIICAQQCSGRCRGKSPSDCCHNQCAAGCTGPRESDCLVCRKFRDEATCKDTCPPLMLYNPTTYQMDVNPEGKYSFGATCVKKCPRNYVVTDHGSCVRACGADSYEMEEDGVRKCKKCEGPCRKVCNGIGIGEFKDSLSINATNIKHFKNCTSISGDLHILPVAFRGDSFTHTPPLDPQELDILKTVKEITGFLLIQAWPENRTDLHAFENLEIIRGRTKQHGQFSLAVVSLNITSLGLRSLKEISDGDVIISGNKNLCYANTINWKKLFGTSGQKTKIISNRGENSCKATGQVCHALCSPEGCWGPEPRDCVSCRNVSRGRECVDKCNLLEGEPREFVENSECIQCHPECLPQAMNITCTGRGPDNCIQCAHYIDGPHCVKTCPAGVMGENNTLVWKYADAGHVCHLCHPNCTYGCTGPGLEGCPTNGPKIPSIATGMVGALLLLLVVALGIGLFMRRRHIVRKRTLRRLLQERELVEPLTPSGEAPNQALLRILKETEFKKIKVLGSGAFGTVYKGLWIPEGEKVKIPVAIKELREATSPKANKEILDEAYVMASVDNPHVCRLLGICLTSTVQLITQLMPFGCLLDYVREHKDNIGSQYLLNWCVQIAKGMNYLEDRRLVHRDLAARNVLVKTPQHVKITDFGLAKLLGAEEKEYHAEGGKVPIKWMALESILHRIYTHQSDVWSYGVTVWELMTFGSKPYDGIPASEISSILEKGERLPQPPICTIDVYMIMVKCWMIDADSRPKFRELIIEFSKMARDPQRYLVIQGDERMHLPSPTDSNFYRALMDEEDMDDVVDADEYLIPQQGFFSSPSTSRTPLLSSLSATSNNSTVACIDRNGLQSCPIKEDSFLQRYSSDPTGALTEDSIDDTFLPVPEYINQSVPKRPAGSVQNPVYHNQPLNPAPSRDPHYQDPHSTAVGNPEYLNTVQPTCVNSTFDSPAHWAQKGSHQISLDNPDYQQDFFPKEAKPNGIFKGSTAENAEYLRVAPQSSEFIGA
# [18] = target: Follistatin-related protein 3 (Homo sapiens) (UniProt O95633); assay: FSTL3 binders on small-molecule microarrays, primary screen, biochemical, small-molecule microarray, 635 nm fluorescence (AID 1105); details: FSTL3 binding, higher = more signal;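 also: score merges emission near 667 nm and signal to noise per printed spot across three slides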
# Follistatin-related protein 3 (Homo sapiens), sequence (O95633 whole entry, looked up): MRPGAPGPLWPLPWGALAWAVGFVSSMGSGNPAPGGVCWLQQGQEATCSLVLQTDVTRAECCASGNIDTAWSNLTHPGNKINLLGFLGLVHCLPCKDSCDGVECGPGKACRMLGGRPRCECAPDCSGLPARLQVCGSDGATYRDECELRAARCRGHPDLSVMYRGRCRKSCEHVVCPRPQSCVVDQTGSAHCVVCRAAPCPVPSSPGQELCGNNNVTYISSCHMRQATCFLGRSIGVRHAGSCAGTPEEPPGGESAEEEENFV
# [19] = target: Dickkopf-related protein 1 (Homo sapiens) (UniProt O94907); assay: DKK1 binders on small-molecule microarrays, primary screen, biochemical, small-molecule microarray, 635 nm fluorescence scan (AID 1106); details: DKK1 binding, higher = more signal;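 also: score merges emission near 667 nm with signal to noise over three replicate slides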
# Dickkopf-related protein 1 (Homo sapiens), sequence (O94907 whole entry, looked up): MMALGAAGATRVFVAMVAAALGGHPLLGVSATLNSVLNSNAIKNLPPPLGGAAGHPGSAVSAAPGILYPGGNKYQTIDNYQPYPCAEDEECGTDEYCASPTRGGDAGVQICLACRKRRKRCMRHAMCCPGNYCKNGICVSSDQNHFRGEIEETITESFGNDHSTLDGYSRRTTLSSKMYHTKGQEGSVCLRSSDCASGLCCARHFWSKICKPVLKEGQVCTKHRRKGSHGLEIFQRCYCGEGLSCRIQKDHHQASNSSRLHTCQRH
# [20] = test system: Inhibin beta A chain (activin A); assay: INHBA (activin A) binders on microarrays, primary screen, biochemical, small-molecule microarray, 635 nm fluorescence scan (AID 1107); details: small-molecule microarray binding, higher = more signal;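 also: mouse activin A protein probed at 4.33 µg/mL on printed slides; score merges bound-protein fluorescence near 667 nm with spot signal-to-noise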
Structure (SMILES),composite z-score [1],z-score [2],z-score [3],z-score [4],composite z-score [5],z-score [6],composite z-score [7],composite z-score [8],composite z-score [9],composite z-score [10],composite z-score [11],composite z-score [12],composite z-score [13],z-score [14],composite z-score [15],composite z-score [16],composite z-score [17],composite z-score [18],composite z-score [19],composite z-score [20]
O=C1O[C@H](c2ccccc2)[C@H](c2ccccc2)N2[C@H]1[C@@H](C(=O)NC[C@H](O)c1ccccc1)[C@]1(C(=O)Nc3ccc(C#CC4=CCCCC4)cc31)[C@H]2c1ccc(OCCO)cc1,1.55,2.99 (inactive),1.64 (inactive),4.01 (inactive),1.85,-0.422 (inactive),-0.104,0.691,1.11,-0.0494,1.06,0.607,0.469,-1.33 (inactive),0.313,1.27,0.386,0.968,0.703,1.05
CC(C)(C)OC(=O)CC[C@]1(C(=O)N2CCCCC2)N=C(c2ccc(OCCCO)cc2)O[C@H]1c1ccccc1,1.54,-4.57 (inactive),-3.11 (inactive),-1.07 (inactive),3.48,0.726 (inactive),0.0224,1.04,1.15,-0.084,1.73,0.464,0.56,-0.767 (inactive),1.2,1.29,0.494,1.37,0.691,0.556
O=C(NCc1ccccc1)c1ccc(Br)cc1[N+](=O)[O-],0.54,-1.19 (inactive),-1.08 (inactive),-0.778 (inactive),0.715,0.768 (inactive),0.109,0.0399,0.338,-0.0353,0.333,-0.261,-0.47,0.628 (inactive),0.39,0.215,0.425,0.494,0.346,0.31
COCCOC(=O)N1C(=O)[C@@]2(c3cc(C#CCNC(N)=O)ccc31)[C@H](c1ccc(OCCO)cc1)N1[C@H](c3ccccc3)[C@H](c3ccccc3)OC(=O)[C@H]1[C@@H]2C(=O)N1CCCCCCC1,0.844,1.64 (inactive),0.501 (inactive),3.94 (inactive),0.789,2.27 (inactive),1.09,0.406,0.555,0.0199,0.795,1.48,1.11,-0.908 (inactive),0.198,-0.246,0.0212,0.895,0.199,1.69
COc1ccc(CCNC(=O)[C@@]2(c3ccc([N+](=O)[O-])cc3)CC(=O)N(C(C)C)[C@@H]2c2ccc(CO)cc2)cc1,-0.383,-1.15 (inactive),-1.2 (inactive),-1.1 (inactive),2.99,1.89 (inactive),0.11,-1.2,-0.791,-0.318,1.25,0.716,1.24,-0.58 (inactive),-0.787,-0.767,-1.57,-1.67,-1.43,-0.445
CC(=O)NCCCC[C@@H]1NC(=O)[C@H]2C[C@@H](C(=O)NCCCCCCN(C)C)[C@@H](c3ccc(O)cc3)N2C1=O,1.54,-0.139 (inactive),-0.566 (inactive),0.613 (inactive),2.97,-0.179 (inactive),-0.0391,1.71,0.989,0.0122,1.04,-0.124,0.0091,-0.808 (inactive),0.815,1.35,0.851,1.55,1.14,0.775
NC(=O)NCC#Cc1ccc2c(c1)[C@]1(C(=O)N2)[C@H](C(=O)N2CCCCCCC2)[C@H]2C(=O)O[C@H](c3ccccc3)[C@H](c3ccccc3)N2[C@@H]1c1ccccc1OCCO,1.54,0.305 (inactive),-3.26 (inactive),1 (inactive),4.33,1.82 (inactive),1.65,1.36,1.05,1.3,1.82,2.98,1.66,0.0838 (inactive),1.39,1.38,1.7,1.71,2.26,1.86
N#Cc1ccc(NN2C(C(O)c3ccc(I)cc3)C=CC3C(=O)N(c4ccccc4)C(=O)C32)cc1 (stereo not given),1.16,0.647 (inactive),2.19 (inactive),3.88 (inactive),3.47,-1.38 (inactive),0.247,-0.0788,1.07,0.0601,1.13,0.124,1.03,2.17 (inactive),0.549,0.656,0.0977,0.421,-0.337,0.462
CC(C)NC(=O)[C@@]1(Cc2ccccc2I)c2ccccc2C(=O)N(C2CCCCC2)[C@H]1c1ccc(CO)cc1,1.53,0.401 (inactive),-2.09 (inactive),-1.03 (inactive),3.4,-0.432 (inactive),0.261,0.128,1.14,0.0861,1.02,0.65,0.793,0.129 (inactive),1.1,1.2,0.118,1.35,0.4,0.386
COc1cc2c(cc1OC)CN(C(=O)[C@H]1[C@@H]3C(=O)O[C@@H](c4ccccc4)[C@@H](c4ccccc4)N3[C@@H](c3ccc(O)cc3)[C@]13C(=O)Nc1ccc(C#CC4(O)CCCCCC4)cc13)CC2,1.41,0.377 (inactive),0.0581 (inactive),0.695 (inactive),3.75,0.206 (inactive),0.675,1.72,0.991,0.221,1.75,0.458,0.46,-0.81 (inactive),1.4,1.36,0.853,1.46,1.1,0.616
